According to PubChem BioAssay (NCATS):
Several values for one entry are separate records, joined by “and”; a condition that tells them apart may be missing. Equal values may be shown once. Results filed as inconclusive are left out. Activity calls are given as the source filed them. Unless noted, the call rests on the fitted dose curve; in most records, active means well fitted curve in the direction sought with a large enough effect; inconclusive means small, poorly fitted or top-dose-only effect, or another doubt; inactive means no such curve, though single readings can be large; an effect the other way counts as inactive or inconclusive.

Tests used:
[1] = qHTS assay for environmental chemicals that activate the Aryl hydrocarbon Receptor (AhR) signaling pathway (AID 651777); settings: 1A2-DRE human hepatoma cells, luciferase, 24 h; activation: stronger effect = higher value; further: nearly all actives have a fitted effect of over 15% in size; further: potency means the concentration at half of the fitted maximal effect; on activation: % of control where 0% means no effect
Outline: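 Human hepatoma 1A2-DRE cells stably carrying a DRE/CYP1A2 promoter–luciferase reporter, 1,200 cells/well, exposed to compound 24 hr at 37 C. Luciferase read by One-Glo luminescence after 30 min at room temperature; increased signal marks AhR activation.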

[2] = target: Peroxisome proliferator-activated receptor alpha (Homo sapiens) (UniProt Q07869); experiment: qHTS assay for small molecule agonists of the peroxisome proliferator-activated receptor alpha (PPARalpha) signaling pathway (AID 651778); settings: PathHunter PPARalpha complementation, chemiluminescence, 6 h; stronger effect = higher value; further: % of control where 0% means no effect
Peroxisome proliferator-activated receptor alpha (Homo sapiens), sequence (Q07869 whole entry, looked up): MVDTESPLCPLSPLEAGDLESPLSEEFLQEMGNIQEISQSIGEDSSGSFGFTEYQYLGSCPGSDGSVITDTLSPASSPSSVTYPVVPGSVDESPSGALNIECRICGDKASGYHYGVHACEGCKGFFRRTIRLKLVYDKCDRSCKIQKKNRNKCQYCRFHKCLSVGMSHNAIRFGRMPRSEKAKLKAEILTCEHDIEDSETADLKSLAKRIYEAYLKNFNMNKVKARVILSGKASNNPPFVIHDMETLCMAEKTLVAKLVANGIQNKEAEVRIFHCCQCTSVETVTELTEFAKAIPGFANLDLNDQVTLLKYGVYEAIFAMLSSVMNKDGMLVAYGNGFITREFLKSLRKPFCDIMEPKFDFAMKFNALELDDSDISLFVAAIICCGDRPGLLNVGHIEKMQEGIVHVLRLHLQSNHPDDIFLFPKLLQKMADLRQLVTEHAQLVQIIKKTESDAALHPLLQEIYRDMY
Outline: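 Cells plated at 2,000/well and held overnight at 37 C, 5% CO2, then compound added by pin tool for 6 hr; after PathHunter detection reagent and 60 min at room temperature, chemiluminescence from enzyme complementation was read.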

[3] = target: Nuclear receptor ROR-gamma (Homo sapiens) (UniProt P51449); experiment: qHTS assay for small molecule antagonists of the retinoid-related orphan receptor gamma (ROR-gamma) signaling pathway (AID 651802);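 further: CHO cells with doxycycline-induced ROR-gamma expression; luciferase reporter luminescence driven by ROR response element; on the % scale 0 is the no-effect control and ±100 the full control effect; nearly all actives have a fitted effect of over 60% in size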
Nuclear receptor ROR-gamma (Homo sapiens), sequence (P51449 whole entry, looked up): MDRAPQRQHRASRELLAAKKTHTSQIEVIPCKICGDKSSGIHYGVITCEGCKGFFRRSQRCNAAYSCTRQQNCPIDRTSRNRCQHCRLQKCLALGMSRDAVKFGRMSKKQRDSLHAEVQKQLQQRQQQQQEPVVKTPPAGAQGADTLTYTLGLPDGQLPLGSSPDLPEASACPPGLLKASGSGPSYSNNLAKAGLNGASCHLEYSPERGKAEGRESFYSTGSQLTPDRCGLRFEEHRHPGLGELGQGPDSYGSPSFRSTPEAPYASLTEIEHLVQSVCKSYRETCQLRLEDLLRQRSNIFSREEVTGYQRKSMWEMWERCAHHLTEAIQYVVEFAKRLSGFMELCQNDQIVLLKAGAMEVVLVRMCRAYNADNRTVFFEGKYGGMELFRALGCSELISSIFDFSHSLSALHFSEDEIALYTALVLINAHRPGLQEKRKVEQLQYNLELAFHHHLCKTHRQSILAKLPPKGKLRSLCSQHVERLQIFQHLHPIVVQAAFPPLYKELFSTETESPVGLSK
Outline: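 Doxycycline-induced reporter activity in engineered CHO cells (TET-inducible ROR, RORE-LUC) was measured by luminescence after 16hr compound exposure at 37C.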

[4] = qHTS assay for small molecule agonists of the antioxidant response element (ARE) signaling pathway measured by Nrf2-dependant transcriptional activity (AID 720636; active means well fitted curve in the direction sought with a large enough effect in the repeat runs; an effect the other way counts as inactive or inconclusive; further: potency means the concentration at half of the fitted maximal effect; on activation: % of control where 0% means no effect)
Outline: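 ARE-luc HepG2 cells carrying an Nrf2-responsive luciferase reporter, in medium with 1% dialyzed FBS, exposed to compound for 16 hr at 37 C, 5% CO2. Luminescence read 30 min after ONE-Glo addition.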

[5] = qHTS assay for small molecule antagonists of the retinoid-related orphan receptor gamma (ROR-gamma) signaling pathway - cell viability counter screen (AID 720652; active means well fitted curve in the direction sought with a large enough effect in the repeat runs; an effect the other way counts as inactive or inconclusive;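 further: CHO reporter cells with doxycycline-induced ROR-gamma expression; compound exposure lasted 16 hr before ATP read; on the % scale 0 is the no-effect control and ±100 the full control effect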)
Outline: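 ATP-based viability readout in the ROR-gamma reporter CHO cells after 16 hr compound exposure under doxycycline induction.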

[6] = qHTS assay for small molecule agonists of the antioxidant response element (ARE) signaling pathway measured by Nrf2-dependant transcriptional activity - cell viability counter screen (AID 720653; active means well fitted curve in the direction sought with a large enough effect in the repeat runs; an effect the other way counts as inactive or inconclusive; further: on the % scale 0 is the no-effect control and ±100 the full control effect); settings: ARE-bla HepG2 viability, CellTiter-Glo ATP luminescence, 16 h; max response: stronger effect = lower value
Outline: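 ARE-bla HepG2 cells (2,000/well) rested 5 hrs at 37C/5% CO2, then exposed to compounds in DMSO for 16 hrs. Viability was read in the same wells as intracellular ATP by luminescence, 30 min at room temperature after reagent addition.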

[7] = qHTS Assay for Identifying Gametocytocidal Compounds (AID 743244); further: potency means the concentration at half of the fitted maximal effect;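 on max response: on the % scale 0 is the no-effect control and ±100 the full control effect; actives lower the fluorescent signal which means gametocytes are killed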; settings: P. falciparum 3D7 stage III-V gametocytes, alamarBlue, 72 h; max response: stronger effect = lower value
Outline: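 3D7 gametocytes, stages III–V, 20,000/well; cpd 72 h, 37 °C/5% CO2; + alamarBlue 24 h; fluor. Ex 525/Em 598.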

[8] = qHTS assay for cell viability of HEK293 cells (AID 743288); settings: ATP luminescence (CellTiter-Glo), 18 h; max response: stronger effect = lower value; further: on the % scale 0 is the no-effect control and ±100 the full control effect; nearly all actives have a fitted effect of over 50% in size
Outline: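 Readout is luciferase-coupled ATP content (CellTiter-Glo luminescence, 30 min room temperature) as a measure of metabolically competent cells. Parental HEK293 cells were plated 5 h or more before compound addition, then treated 18 h at 37 C.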

[9] = qHTS assay for cell viability of the p53RE-bla HCT-116 cell line (AID 743292); further: on the % scale 0 is the no-effect control and ±100 the full control effect; nearly all actives have a fitted effect of over 55% in size
Outline: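 CellSensor p53RE-bla HCT-116 cells (4,000/well) pre-incubated 5 h at 37 C, then exposed to compounds in DMSO for 16 h at 37 C. Viability read as ATP content by CellTiter-Glo luminescence after 30 min at room temperature.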

[10] = target: Tyrosine-protein kinase Yes (Homo sapiens) (UniProt P07947); experiment: qHTS for small molecule inhibitors of Yes1 kinase: Primary Screen (AID 686947); further: nearly all actives have a fitted effect of over 60% in size; further: potency means the concentration at half of the fitted maximal effect
Tyrosine-protein kinase Yes (Homo sapiens), sequence (P07947 whole entry, looked up): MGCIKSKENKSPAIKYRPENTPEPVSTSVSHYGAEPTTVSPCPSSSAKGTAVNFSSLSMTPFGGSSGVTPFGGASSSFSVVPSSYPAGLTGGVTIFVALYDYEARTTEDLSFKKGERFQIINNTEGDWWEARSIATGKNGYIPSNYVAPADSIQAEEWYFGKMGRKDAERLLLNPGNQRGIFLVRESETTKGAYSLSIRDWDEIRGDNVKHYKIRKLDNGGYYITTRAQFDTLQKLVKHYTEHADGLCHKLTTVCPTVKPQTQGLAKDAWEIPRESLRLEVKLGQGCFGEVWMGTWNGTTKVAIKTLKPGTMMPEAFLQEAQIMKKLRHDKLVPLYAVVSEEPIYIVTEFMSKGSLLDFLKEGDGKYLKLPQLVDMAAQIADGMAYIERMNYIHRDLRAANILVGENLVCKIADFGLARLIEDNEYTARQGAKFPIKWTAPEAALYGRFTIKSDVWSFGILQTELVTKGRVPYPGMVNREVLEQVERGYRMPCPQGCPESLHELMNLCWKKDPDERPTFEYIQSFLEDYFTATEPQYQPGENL
Outline: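 In this qHTS format, inhibition is expressed relative to DMSO controls with enzyme (maximum) and without enzyme (minimum). The 60 min room-temperature reaction uses 0.1 mM ATP, with ADP detected by luminescence.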

[11] = qHTS for small molecule inhibitors of Yes1 kinase: Counter Assay (AID 686950);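 further: no kinase present so only ADP-Glo detection of a fixed ADP amount is tested; luminescence from ADP-Glo reporting ADP in a fixed ATP and ADP mixture; 0% = DMSO wells with ATP plus ADP and -100% = ATP-only wells without ADP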
Outline: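 Measuring interference with ADP-Glo, the assay ran 60 min at room temperature on an ATP/ADP mix lacking enzyme. Values were normalized to ATP-plus-ADP (maximum) and ATP-only (minimum) DMSO controls.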

[12] = target: Arylsulfatase A (Homo sapiens) (UniProt P15289); experiment: qHTS screen for enhancers of Arylsulfatase A (ASA1): LOPAC Validation Assay (AID 720538); settings: outcome: dose series up to 57.5 µM
Arylsulfatase A (Homo sapiens), sequence (P15289 whole entry, looked up): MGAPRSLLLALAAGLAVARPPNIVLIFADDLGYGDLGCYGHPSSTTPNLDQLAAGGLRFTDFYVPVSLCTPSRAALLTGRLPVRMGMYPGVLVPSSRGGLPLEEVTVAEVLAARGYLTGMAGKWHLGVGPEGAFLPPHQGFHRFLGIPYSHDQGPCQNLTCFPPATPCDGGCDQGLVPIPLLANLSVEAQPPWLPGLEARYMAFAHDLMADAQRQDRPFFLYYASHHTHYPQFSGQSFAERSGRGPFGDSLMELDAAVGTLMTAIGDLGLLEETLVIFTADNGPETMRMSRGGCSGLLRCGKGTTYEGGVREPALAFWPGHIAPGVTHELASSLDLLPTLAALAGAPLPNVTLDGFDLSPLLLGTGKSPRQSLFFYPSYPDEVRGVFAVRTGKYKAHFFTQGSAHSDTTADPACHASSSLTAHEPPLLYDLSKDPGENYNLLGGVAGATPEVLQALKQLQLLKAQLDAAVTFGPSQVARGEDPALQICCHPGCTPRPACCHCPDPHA
Outline: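 Enhancer assay in patient-derived MLD fibroblasts carrying ASA-I179S: 48 h compound exposure at 37 C, then 14 h room-temperature pNCS turnover (0.5 mM final) in lysis buffer. Read by fluorescence at 525/598 nm after NaOH stop.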

[13] = qHTS for compounds that reverse cellular toxicity of Amyloid beta (A-beta) peptide in yeast: LOPAC Validation Assay (AID 720559);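 further: plate controls were DMSO for no effect and equimolar ferric chloride plus clioquinol rescue for full effect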
Outline: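 Rescue of A-beta toxicity was scored as yeast growth by 600 nm absorbance after 48 hr at 30 C with compound. Normalization used DMSO (negative) and equimolar ferric chloride plus clioquinol (positive).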

[14] = qHTS for Activators of Parkin Expression: LOPAC Validation Assay (NLuc Reporter) (AID 720572; further: potency means the concentration at half of the fitted maximal effect;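 on activation: 0% = DMSO and 100% = positive control compound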)
Outline: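 Cells harboring the Parkin-promoter coincidence reporter were treated for 24 h at seven concentrations. NLuc output was measured sequentially after the FLuc channel and scaled between DMSO and positive control values.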

[15] = qHTS for Activators of Parkin Expression: LOPAC Validation Assay (FLuc Reporter) (AID 720573; further: potency means the concentration at half of the fitted maximal effect;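 on activation: 0% = DMSO and 100% = positive control compounds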)
Outline: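 FLuc signal from Parkin-promoter coincidence reporter neuronal cells, normalized to DMSO and positive control (100%). Cells (1,500/well) pre-incubated 24 h, then exposed to LOPAC compounds in 7-point dose response for 24 h at 37 C, 5% CO2.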

[16] = target: T1, Hexokinase-4 (Homo sapiens) + Glucokinase regulatory protein (Homo sapiens) (UniProt P35557+Q14397); experiment: qHTS assay for inhibitors of recombinant human GCK-GKRP interaction: ADP-Glo assay (AID 743206);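 further: plate controls were DMSO plus enzyme for no effect and no enzyme for full effect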
T1 sequence (P35557 whole entry, looked up): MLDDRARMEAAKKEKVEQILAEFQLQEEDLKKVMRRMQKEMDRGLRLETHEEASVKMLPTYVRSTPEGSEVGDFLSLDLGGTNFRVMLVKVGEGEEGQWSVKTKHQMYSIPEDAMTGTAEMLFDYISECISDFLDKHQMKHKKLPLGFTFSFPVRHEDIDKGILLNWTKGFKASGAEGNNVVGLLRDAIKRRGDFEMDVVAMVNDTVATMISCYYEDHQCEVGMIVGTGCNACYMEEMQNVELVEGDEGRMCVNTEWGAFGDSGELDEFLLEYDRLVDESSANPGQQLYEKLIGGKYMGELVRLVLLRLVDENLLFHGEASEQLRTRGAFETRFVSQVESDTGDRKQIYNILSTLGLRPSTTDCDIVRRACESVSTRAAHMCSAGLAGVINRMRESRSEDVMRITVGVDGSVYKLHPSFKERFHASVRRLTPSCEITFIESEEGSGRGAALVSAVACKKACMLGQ
T1 sequence (Q14397 whole entry, looked up): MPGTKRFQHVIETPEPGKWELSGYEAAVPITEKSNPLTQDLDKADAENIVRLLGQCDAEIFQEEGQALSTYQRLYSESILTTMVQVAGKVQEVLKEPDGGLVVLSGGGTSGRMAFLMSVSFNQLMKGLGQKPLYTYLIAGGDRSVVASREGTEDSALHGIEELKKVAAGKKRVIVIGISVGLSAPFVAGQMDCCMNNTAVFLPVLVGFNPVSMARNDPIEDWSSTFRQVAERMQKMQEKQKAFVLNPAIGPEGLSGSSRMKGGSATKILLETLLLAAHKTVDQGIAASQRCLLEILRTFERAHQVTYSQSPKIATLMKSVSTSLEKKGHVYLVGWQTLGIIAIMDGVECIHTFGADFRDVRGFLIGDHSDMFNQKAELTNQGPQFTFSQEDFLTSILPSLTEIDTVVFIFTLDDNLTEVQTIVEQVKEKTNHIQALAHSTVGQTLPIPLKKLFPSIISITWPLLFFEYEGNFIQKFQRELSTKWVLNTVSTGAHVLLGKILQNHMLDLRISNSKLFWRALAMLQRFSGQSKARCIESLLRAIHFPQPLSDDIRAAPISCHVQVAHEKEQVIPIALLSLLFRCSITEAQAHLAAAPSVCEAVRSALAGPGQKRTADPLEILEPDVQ
Outline: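 Pin-transferred compounds meet a 15 nM GST-GCK/15 nM FLAG-GKRP/2 uM S6P mix (dispense concentrations). ATP is then added to 0.4 mM final with 5 mM glucose, and the reaction runs 60 min at room temperature. ADP is quantified luminescently.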

[17] = target: T1, Hexokinase-4 (Homo sapiens) + Glucokinase regulatory protein (Homo sapiens); experiment: qHTS assay for inhibitors of recombinant human GCK-GKRP interaction: HTRF assay (AID 743207);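 further: 0% = DMSO with GCK present and -100% = DMSO wells lacking GCK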
Outline: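 After 60 min equilibration at room temperature with anti-FLAG XL665 and anti-GST antibodies, FRET ratio (665/615 nm, excitation 320 nm) was read. Proteins: GST-GCK and FLAG-GKRP, each 5 nM, plus 2 uM S6P, pH 7.1 buffer; GCK-free wells define minimum signal.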

[18] = qHTS profiling for inhibitors of Plasmodium falciparum (3D7) proliferation (AID 743322; call rule not given here;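 further: infected erythrocytes exposed to compound for 72 h before lysis; 100% = DMSO vehicle wells and 0% = 0.29 µM artemisinin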); settings: P. falciparum 3D7 proliferation; at 28.7 µM (top of the series)
Outline: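 Parasite DNA was quantified by SYBR Green I fluorescence (ex 485, em 535 nm) after overnight lysis in saponin/Triton buffer at room temperature. Cultures at 0.3% parasitemia and 2.5% hematocrit were first exposed to compound for 72 h at 37 C; signals were normalised to artemisinin (0.29 uM) and vehicle wells.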

[19] = qHTS profiling for inhibitors of Plasmodium falciparum (DD2) proliferation (AID 743323; call rule not given here); settings: lower = more inhibition; at 28.7 µM (top of the series)
Outline: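 Parasite proliferation measured via DNA-dye fluorescence, as uninfected erythrocytes lack DNA. Cultures at 0.3% parasitemia and 2.5% hematocrit incubated 72 h with compound; signal scaled between vehicle and 0.29 uM artemisinin wells.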

[20] = qHTS profiling for inhibitors of Plasmodium falciparum (HB3) proliferation (AID 743324); settings: Plasmodium falciparum HB3 blood-stage proliferation; at 28.7 µM (top of the series);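 further: 100% = DMSO vehicle wells and 0% = artemisinin-treated control wells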
Outline: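 SYBR Green fluorescence (485 ex/535 em) of lysed cultures, incubated overnight at room temperature in the dark, quantifies parasite DNA. Infected erythrocytes at 0.3% parasitemia and 2.5% hematocrit were exposed 72 h; values normalized to DMSO and 0.29 uM artemisinin controls.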

O=C(O)Cc1cccc2ccccc12
inactive: activation [1] 0.508% and -1.02% | max response [2] -0.727% and -1.42% | Potency [3] | Potency [4] | Potency [5] | max response [6] -3.63% and 1.79% | max response [7] 19.3% and -5.56% | max response [8] 1.25% and 0.847% | Potency [9]

Cn1cc(C=C2C(=O)Nc3cccnc32)c2ccccc21
inactive: outcome [11]
active: Potency [10] 0.519 µM

O=c1cc(-c2ccc(O)cc2)oc2cc(O)cc(O)c12
active: Potency [14] 16.4 µM | Potency [15] 3.26 µM
inactive: max response [2] -4.82% and -0.91% | outcome [12] | outcome [13] | Potency [5] | max response [6] -5.98% and -9.88% | outcome [16] | outcome [17] | max response [7] 0.431% | max response [8] -29.2% and -22.7% | Potency [9]

O=c1[nH]cnc2c1ncn2[C@H]1CC[C@@H](CO)O1
inactive: activation [1] -1.42% and 4.55% | max response [2] -3.68% and -4.63% | Potency [3] | Potency [4] | Potency [5] | max response [6] 7.68% and 6.47% | max response [7] -6.96% | max response [8] -8.26% and -9.92% | Potency [9]

O=c1c(O)c(-c2ccc(O)cc2)oc2cc(O)cc(O)c12
inactive: max response [2] -3% and -2.05% | max response [6] -6.13% and -4.97% | max response [8] 3.99% and -0.18% | Potency [9]

O=c1cc(CN2CCOCC2)occ1OCCCCCSc1ccnc2cc(C(F)(F)F)ccc12
17.5%: remaining proliferation (% of control), lower = more inhibition [20]
26.8%: activity, percent of control [19]
28.8%: remaining parasite growth % (stronger effect = lower value) [18]
inactive: Potency [10] | outcome [11] | max response [7] 18.6%

CCCCC1C(=O)N(c2ccccc2)N(c2ccccc2)C1=O
inactive: activation [1] -1.23% and 0.389% | max response [2] -2.74% and -1.79% | Potency [3] | outcome [12] | outcome [13] | Potency [15] | Potency [4] | Potency [5] | max response [6] 4.44% and 1.83% | outcome [16] | outcome [17] | max response [7] -1.91% and -0.936% and 31.1% | max response [8] -8.44% and -3.31% | Potency [9]

O=c1cc(-c2ccccc2)oc2cc(O)cc(O)c12
active: Potency [1] 39.8 µM | Potency [4] 13.7 µM
inactive: max response [2] -1.65% | max response [6] -2.85% | max response [8] -14.1% | Potency [9]

CC(C)OC(=O)C(C)(C)Oc1ccc(C(=O)c2ccc(Cl)cc2)cc1
inactive: activation [1] 2.52% | outcome [12] inactive; inhibitor; fitted 0.151 uM | max response [6] 3.55% | outcome [16] | outcome [17] | max response [7] 7.26% and 15.7% | max response [8] -17.2% | Potency [9]

Clc1ccc(-c2nc3sccn3c2C=NOCc2ccc(Cl)c(Cl)c2)cc1
inactive: Potency [10] | outcome [11] | max response [7] 17.5%
103%: remaining proliferation (% of control), lower = more inhibition [20]
101%: activity, percent of control [19]
110%: remaining parasite growth % (stronger effect = lower value) [18]

O=C1C(Cl)=C(NCCN2CCOCC2)C(=O)c2ncccc21
active: Potency [10] 6.88 µM
17.3%: activity, percent of control [19]
inactive: outcome [11] | max response [7] -156%
34.6%: remaining parasite growth % (stronger effect = lower value) [18]
26.6%: remaining proliferation (% of control), lower = more inhibition [20]

CC(=O)N[C@@H](CS)C(=O)O
inactive: activation [1] -0.0175% | max response [2] -0.248% | outcome [12] | outcome [13] | Potency [14] | Potency [15] | Potency [4] | max response [6] 3.38% | outcome [16] | outcome [17] | max response [7] 4.68% and -17% | max response [8] -3.84% | Potency [9]

O=c1cc(N2CCOCC2)oc2c(-c3cccc4c3sc3ccccc34)cccc12
5.89%: remaining proliferation (% of control), lower = more inhibition [20]
inactive: Potency [10] | outcome [11] | max response [7] -22.3%
10.6%: activity, percent of control [19]
3.79%: remaining parasite growth % (stronger effect = lower value) [18]

c1ccc2c(-c3cnn4cc(-c5ccc(N6CCNCC6)cc5)cnc34)ccnc2c1
inactive: outcome [11]
active: Potency [10] 0.137 µM | Potency [7] 3.72 µM
-0.291%: activity, percent of control [19]
-1.65%: remaining parasite growth % (stronger effect = lower value) [18]

CCCNC(=O)NS(=O)(=O)c1ccc(Cl)cc1
inactive: activation [1] 0.08% and -1.06% | max response [2] 5.97% and -0.845% | Potency [3] | outcome [13] | Potency [14] | Potency [15] | Potency [4] | Potency [5] | max response [6] 9.19% and -14.5% | outcome [16] | outcome [17] | max response [7] 10.2% and -7.21% | max response [8] 3.46% and -2.3% | Potency [9]
